# SARS PLP yeast: blocks SARS-CoV papain-like protease in a yeast assay; S. cerevisiae expressing SARS-CoV PLpro, growth rescue; 330,000 compounds, 0.19% hits; Potency, µM (top dose mostly 32.9 µM), usual class: activators; calls by dose curve; further: nearly all actives have a fitted effect of over 55% in size
# Sm TGR inh: blocks Schistosoma mansoni thioredoxin glutathione reductase; Q962Y6; 360,000 compounds, 3% hits; Potency, µM (titrated, usually from 114 µM), hits mostly inhibitors; purified TGR, DTNB reduction, TNB absorbance 405 nm; further: nearly all actives have a fitted effect of over 60% in size
#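 First, TGR (20 nM dispensed) and NADPH were mixed with compound. Second, a 15 min room-temperature incubation followed. Third, further NADPH and then DTNB were added to start the reaction. Finally, TNB absorbance was monitored kinetically.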
# Pf growth 96h: inhibits malaria parasite growth, 96 h; P. falciparum luciferase reporter growth, 96 h; Potency, µM (doses to about 28.7 µM), actives largely listed as inhibitors; 320,000 compounds, 6.9% hits; AID 504834
#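 Delayed-death screen, second-generation endpoint: infected erythrocytes, 2% hematocrit, 0.05% parasitemia final; 96 hours at 37 C, 5% CO2; luciferase detection reagent; luminescence decrease equals reduced growth.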
# HCMV inh: inhibitors of human cytomegalovirus; activity change, negative = inhibition, % at 57.5 µM; HFF cells, HCMV-luciferase reporter, 72 h; hits give low values; 410,000 compounds, 4.5% hits; in the data active means activity change below about -60%; inconclusive means no clear call, values can overlap the other calls; inactive means above about -39%
#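 Steps: HFFs plated, 16 h 37C; compounds added; HCMV-luciferase added to MOI 1 PFU/cell; 72 h 37C; OneGlo reagent, 5 min room temperature; luminescence read, normalized to controls.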
# HCV inh: inhibitors of hepatitis C virus infection | 340,000 compounds, 3.4% hits | Huh7.5.1 HCVcc-Cre infection, luciferase reporter, 44 h | Potency, µM (highest dose often 41.8 µM), hits mostly inhibitors
#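 Cells seeded at 1,000/well and cultured 4 h, then compounds added followed by HCVcc-Cre virus (~0.5 moi). After 44 h further culture, luciferase substrate was added, plates held 15 min at room temperature, and luminescence read for 15 sec.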
# Pf growth 48h: inhibits P. falciparum growth in the first generation, 48 h | P. falciparum luciferase growth in erythrocytes, 48 h | Potency, µM (highest dose often 28.7 µM), actives largely listed as inhibitors | 310,000 compounds, 5.9% hits | AID 504832
#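 Compounds are pin-transferred into medium, infected erythrocytes (2% hematocrit, 0.1% parasitemia final) are added, and plates sit one parasite generation at 37 C in 5% CO2. Detection reagent is then added and luminescence measured.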
# Hits are given with their value; n = inactive; u = inconclusive; x = not tested or not shown; [ ] = dose if it differs, or a comment. This is a sample that favours compounds with a hit; in the whole collection about 15% have one here. Unless noted, the call rests on the fitted dose curve; in most records, active means well fitted curve in the direction sought with a large enough effect; inconclusive means small, poorly fitted or top-dose-only effect, or another doubt; inactive means no such curve, though single readings can be large; an effect the other way counts as inactive or inconclusive.
SMILES,SARS PLP yeast,Sm TGR inh,Pf growth 96h,HCMV inh,HCV inh,Pf growth 48h
CN(CCc1ccccn1)Cc1ccc(Cl)cc1,x,n,n,n,n,n
O=C(C1CCN(S(=O)(=O)c2cccc3nonc23)CC1)N1CCN(c2ccc(F)cc2)CC1,x,n,x,n,x,x
COc1ccc(CN(C(=O)CSc2nnc(-c3ccccc3C)o2)c2ccc(F)cc2)cc1,n,u,n,-75,n,u
CS(=O)(=O)c1[nH]nc(-c2cccc(Cl)c2)c1C#N,n,n,n,n,n,n
CCOc1ccc(NS(=O)(=O)c2c(C)nc3sc(C)c(C)n3c2=O)cc1,x,n,x,n,x,x
CCCN(CC(=O)Nc1ccccc1C)C(=O)c1ccc(S(=O)(=O)N2CCCCCC2)cc1,n,n,u,n,n,u
COc1ccc(-n2c(=O)c(CCC(=O)N(C)Cc3cccs3)nc3ccccc32)cc1,n,n,u,u,u,13µM
CC(C)CC(C(=O)NCC1CCCO1)N(C(=O)Cn1nnc(-c2ccc(F)cc2)n1)c1ccccc1F (stereo not drawn),n,n,n,n,n,u
COc1ccccc1N1CCN(C(=O)C2CCCN(c3ncnc4c3nc3n4CCCCC3)C2)CC1 (stereo not drawn),n,n,n,n,u,9.28µM
Nc1nc2c(ncn2[C@@H]2O[C@H](CNS(=O)(=O)C3CC3)[C@@H](O)[C@H]2O)c(=O)[nH]1,x,x,x,n,x,x
Cc1ccc(CN2C(=O)C3CCCN3c3ccc(S(=O)(=O)N4CCOCC4)cc32)cc1 (stereo not drawn),n,n,1.65µM,x,x,4.65µM
COc1cccc2cc(C(=O)C3=C(O)C(=O)N(CCN4CCOCC4)C3c3ccc(Cl)cc3)oc12 (stereo not drawn),n,40µM,n,n,n,u
O=C(Nc1cccc(C(=O)N2CCN(c3cccc(Cl)c3)CC2)c1)c1ccccc1,n,n,n[1.15 µM],n,14µM,n
O=C(NCC(c1ccco1)N1CCCC1)c1cccc(NS(=O)(=O)c2ccccc2)c1 (stereo not drawn),x,u,u,n,n,10µM
COc1cccc(NC(=O)Cn2nnc(-c3nc(-c4ccccc4)no3)c2N)c1,x,n,x,n,x,x
C/C(=N\O)c1cccc(Br)c1,n,n,n,n,n,u
CCOC(=O)NN=C1c2ccccc2-c2ccccc21,n,n,10µM,n,u,n
CCN(CC)CCCCNc1ncc2cc(-c3cc(OC)cc(OC)c3)c(NC(=O)NC(C)(C)C)nc2n1,n,n,9.28µM,n,u,u
CC(SC1=NCCN1S(=O)(=O)c1ccc(F)cc1)c1ccccc1 (stereo not drawn),n,u,12µM,n,u,u
CCCc1c(-c2cccc(Br)c2)ncn1Cc1ccccc1OC,x,x,x,n,x,x
COc1ccc(Cn2c(O)c(/C=N/NC(=O)c3cccnc3)c3ccccc3c2=O)cc1,u,n,5.2µM,n,u,13µM
COc1ccc(N2CC(C(=O)Nc3ccccc3N3CCCC3)CC2=O)c(OC)c1 (stereo not drawn),n,n,n,n,8.9µM,n
Cc1noc(C)c1CSc1nc2[nH]ncc2c(=O)n1-c1ccccc1,n,n,n,n,n,u
CCOc1ccc(CCNC(=O)c2ccc(S(=O)(=O)N3CCCC3)cc2)cc1OCC,n,n,u,n,u,11.7µM
COC(=O)c1cc(C(=O)N2CCN(c3cccc(Cl)c3)CC2)cc([N+](=O)[O-])c1,n,n,n,-68,n,n
SMILES,SARS PLP yeast,Sm TGR inh,Pf growth 96h,HCMV inh,HCV inh,Pf growth 48h
CCC(C(=O)NCc1ccco1)N(C(=O)CNS(=O)(=O)c1ccc(F)cc1)c1ccccc1F (stereo not drawn),n,45µM,u,n,n,u
O=S(=O)(CC(CN1CCCCC1)N1CCCCC1)c1ccccc1 (stereo not drawn),n,n,u,-99,u,n
CC(NCCC(Cc1ccccc1)c1ccco1)c1ccccc1 (stereo not drawn),n,n,u,n,n,u
O=C1C(Cc2ccccc2)Nc2ncnc(N3CCc4ccccc4C3)c2N1Cc1ccccc1 (stereo not drawn),n,x,x,x,n,x
CCc1ccc(NC(=O)CSc2nnc(Cc3cccn3C)n2-c2ccc(F)cc2)cc1,n,u,2.3µM,n,n,10µM
CCOc1cc(/C=N/Nc2ncc(C)c(=O)[nH]2)ccc1O,n,n,n,n,n,n
